Assay [1] deals with RAW-Dual. Kind of assay: NF-kB SEAP reporter activity, fold change vs agonist alone; cytotoxicity flag (confluency mask): not cytotoxic; higher = enhanced NF-kB activity. A digest of the protocol: (§1)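 RAW-Dual macrophages were seeded in DMEM at 50,000 cells/well in 384-well plates, given 50 nL of library stock by pin tool, and given a PRR agonist 1 h later. Plates were held at 37 °C, 5% CO2 for 20 hours, after which supernatant was read for IRF by QuantiLuc luminescence and for NF-κB by QuantiBlue absorbance at 620 nm. Reporter activity is expressed as fold change over wells that received agonist alone. A well was called cytotoxic when IncuCyte confluency fell below 70% of agonist controls in both mask sets.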

The test system of assay [2] is RAW-Dual. Nature of the assay: NF-kB SEAP reporter activity, fold change vs agonist alone; higher = enhanced NF-kB activity. Particulars: library stock concentration (final ~1000-fold dilution): 10 mM. Put shortly:
as §1

The subject of assay [3] is RAW-Dual. Kind of assay: NF-kB SEAP reporter activity, fold change vs agonist alone; cytotoxicity flag (confluency mask): cytotoxic (confluency <70% of control); higher = enhanced NF-kB activity. A digest of the protocol: as §1
Setting [4] is: agonist: ODN 1826 (TLR9) 0.5 ug/mL.
Setting [5] is: agonist: Pam2CSK4 (TLR2/6) 0.1 ug/mL.
[6] abbreviates: agonist: Pam3CSK4 (TLR2/1) 0.1 ug/mL.
Where [7] appears, read: cytotoxicity flag (confluency mask): not cytotoxic, agonist: Imiquimod (TLR7) […].
The mark [8] stands for this setting: cytotoxicity flag (confluency mask): not cytotoxic, agonist: MPLA (TLR4) […].

Where “and” joins values, the source holds several entries; their conditions need not be identical. Equal entries are not always repeated. Whole data set: some 2,900 compounds, median “NF-kB SEAP reporter activity, fold change vs agonist alone” near 0.99, cut for the highest 2% near 2.6. The entries come from a sample that favours the highest values as a whole.

In the case of `Cl.Nc1ccn(C2OC(CO)C(O)C2O)c(=O)n1` (stereo unspecified) (library stock concentration (final ~1000-fold dilution): 10 mM), the “NF-kB SEAP reporter activity” value with RAW-Dual [1] (agonist: LPS (TLR4) 0.1 ug/mL) came out at 0.959; in the assay on RAW-Dual [1] (setting [4]), 1.65; in the assay on RAW-Dual [1] (setting [5]), 1.16; in the assay with RAW-Dual [1] (setting [6]), 1.35.
Regarding `Cl.Nc1ccn(C2OC(CO)C(O)C2O)c(=O)n1` (stereo unspecified), the results for the “NF-kB SEAP reporter activity” value with RAW-Dual [2] (setting [7]) and with RAW-Dual [2] (setting [8]) were 1.72 and 1.42, respectively.
Taken in the same sequence, the figures for `C=C1CC[C@@H]2[C@](C)(CO)[C@H](O)CC[C@@]2(C)[C@@H]1/C=C/C1=CCOC1=O` were 0.706 and 0.901.
`C=C1CC[C@@H]2[C@](C)(CO)[C@H](O)CC[C@@]2(C)[C@@H]1/C=C/C1=CCOC1=O` (library stock concentration (final ~1000-fold dilution): 10 mM): the “NF-kB SEAP reporter activity” value in the assay on RAW-Dual [1] (agonist: LPS (TLR4) 0.1 ug/mL) was found to be 0.755; in the assay on RAW-Dual [1] (setting [4]), 0.721; with RAW-Dual [1] (setting [5]), 0.5; with RAW-Dual [1] (setting [6]), 0.597.
Take `Cl.Cl.O=c1cc(CN2CCOCC2)occ1OCCCCCSc1ccnc2cc(C(F)(F)F)ccc12`: the “NF-kB SEAP reporter activity” value with RAW-Dual [2] (cytotoxicity flag (confluency mask): cytotoxic (confluency <70% of control), agonist: Imiquimod (TLR7) […]) worked out at 0.953; in the assay on RAW-Dual [2] (cytotoxicity flag (confluency mask): cytotoxic (confluency <70% of control), agonist: MPLA (TLR4) […]) it was 0.895.
Take `Cl.Cl.O=c1cc(CN2CCOCC2)occ1OCCCCCSc1ccnc2cc(C(F)(F)F)ccc12` (library stock concentration (final ~1000-fold dilution): 10 mM): the “NF-kB SEAP reporter activity” value came to 0.81 with RAW-Dual [3] (agonist: LPS (TLR4) 0.1 ug/mL), 0.603 in the assay with RAW-Dual [3] (setting [4]), 0.59 in the assay on RAW-Dual [3] (setting [5]) and 0.529 in the assay on RAW-Dual [3] (setting [6]).
Take `Nc1ncnc2[nH]nc(Nc3ccc(F)cc3)c12` (library stock concentration (final ~1000-fold dilution): 10 mM): the “NF-kB SEAP reporter activity” value was determined as 6.5 in the assay on RAW-Dual [1] (agonist: LPS (TLR4) 0.1 ug/mL), 1.43 with RAW-Dual [1] (setting [4]), 0.872 in the assay on RAW-Dual [1] (setting [5]) and 1.26 with RAW-Dual [1] (setting [6]).
As to `Nc1ncnc2[nH]nc(Nc3ccc(F)cc3)c12`, the “NF-kB SEAP reporter activity” value in the assay with RAW-Dual [2] (setting [7]) turned out to be 1.13; with RAW-Dual [2] (setting [8]), 2.6.
On to `Fc1ccc(CNc2ncnc3ccc(F)cc23)cc1` (library stock concentration (final ~1000-fold dilution): 10 mM), for which the “NF-kB SEAP reporter activity” value in the assay with RAW-Dual [1] (agonist: LPS (TLR4) 0.1 ug/mL) was found to be 2.47; with RAW-Dual [1] (setting [4]) it was 1.19; in the assay on RAW-Dual [1] (setting [5]), 1.06; in the assay on RAW-Dual [1] (setting [6]), 1.25.
Take `Fc1ccc(CNc2ncnc3ccc(F)cc23)cc1`: the results for the “NF-kB SEAP reporter activity” value in the assay with RAW-Dual [2] (setting [7]) and in the assay on RAW-Dual [2] (setting [8]) were 0.988 and 1.47, respectively.
Taken in the same sequence, the figures for `COc1cc2c(cc1Cc1cccc(Cl)c1F)c(=O)c(C(=O)O)cn2C(CO)C(C)C` (stereo unspecified) were 1.06 and 1.17.
As to `COc1cc2c(cc1Cc1cccc(Cl)c1F)c(=O)c(C(=O)O)cn2C(CO)C(C)C` (stereo unspecified) (library stock concentration (final ~1000-fold dilution): 10 mM), the “NF-kB SEAP reporter activity” value in the assay with RAW-Dual [1] (agonist: LPS (TLR4) 0.1 ug/mL) worked out at 1.45; in the assay with RAW-Dual [1] (setting [4]), 1.08; with RAW-Dual [1] (setting [5]) it was 0.664; in the assay with RAW-Dual [1] (setting [6]) it was 0.625.
On to `O=C1c2ccc(O)cc2C(=O)c2ccc(O)cc21`, for which the “NF-kB SEAP reporter activity” value in the assay with RAW-Dual [2] (setting [8]) amounted to 1.26.
Turning to `O=C1c2ccc(O)cc2C(=O)c2ccc(O)cc21` (library stock concentration (final ~1000-fold dilution): 10 mM), the “NF-kB SEAP reporter activity” value stood at 1.38 in the assay with RAW-Dual [1] (agonist: LPS (TLR4) 0.1 ug/mL), 1.04 in the assay on RAW-Dual [1] (setting [4]), 1.32 with RAW-Dual [1] (setting [5]) and 1.16 with RAW-Dual [1] (setting [6]).
Take `Nc1nc(F)nc2c1ncn2C1OC(COP(=O)(O)O)C(O)C1O` (stereo unspecified): the “NF-kB SEAP reporter activity” value in the assay on RAW-Dual [2] (setting [7]) worked out at 0.903; with RAW-Dual [2] (setting [8]) it was 1.03.
As for `Nc1nc(F)nc2c1ncn2C1OC(COP(=O)(O)O)C(O)C1O` (stereo unspecified) (library stock concentration (final ~1000-fold dilution): 10 mM), the “NF-kB SEAP reporter activity” value in the assay on RAW-Dual [1] (agonist: LPS (TLR4) 0.1 ug/mL) worked out at 1.14; in the assay on RAW-Dual [1] (setting [4]), 1.01; in the assay on RAW-Dual [1] (setting [5]) it was 1; in the assay on RAW-Dual [1] (setting [6]) it was 1.15.
Take `O=C(c1ccccc1)c1ccc2nc(NC(=O)c3csc(C4CCN(c5ncnc6ccsc56)CC4)n3)[nH]c2c1` (library stock concentration (final ~1000-fold dilution): 10 mM): the “NF-kB SEAP reporter activity” value with RAW-Dual [1] (agonist: LPS (TLR4) 0.1 ug/mL) was 2.75 and 2.17; in the assay on RAW-Dual [1] (setting [4]), 1.57 and 1.25; with RAW-Dual [1] (setting [5]), 0.384 and 0.435; with RAW-Dual [1] (setting [6]) it was 0.694 and 0.75.

(Values after the supplement of paper PMC10037445.)
